According to PubChem BioAssay (NCATS):
Inconclusive results are not listed. Entries that show only a call come without a potency. Calls of active or inactive are those of the source. The call rests on the fitted dose curve; in most records, active means well fitted cell-killing curve with a large enough effect; inconclusive means small, poorly fitted or top-dose-only effect; inactive means flat fitted curve, though single readings scatter.
Potency means the concentration at half of the fitted maximal effect.

Test: qHTS of pediatric cancer cell lines to identify multiple opportunities for drug repurposing: Primary screen for U-2 OS cells (AID 1347096); further: nearly all actives have a fitted effect of over 50% in size
Conditions: U-2 OS viability, CellTiter-Glo luminescence, 48 h; series mostly up to 46 µM
From the text: Drug repurposing or repositioning has been offered as a strategy for drug development in oncology programs. This approach has special potential for childhood cancers and other rare or orphan diseases, where the expected return on new drug development has been a disincentive to pharmaceuticals.
In this project we exploit the poly-pharmacology of drugs to discover new indications via phenotypic screening of a panel of 19 well-characterized cell lines derived from solid tumors seen in children and adolescents. The goal is to identify approved drugs with previously unrecognized anticancer properties that has the potential to reveal new mechanisms and biological processes involved in carcinogenesis or drug resistance. We employed a titration-based paradigm (quantitative high-throughput screening or qHTS), where all compounds were tested at multiple concentrations for their effect on cell viability. Concentration-response curves (CRCs) were derived directly from the primary screen, and both potency and efficacy values were used to identify compounds with robust bioactivity profiles. We screened the NIH Chemical Genomics Center (NCGC) Pharmaceutical Collection (NPC) and Mechanism Interrogation Plate (MIPE) small molecule collections of approved and investigational compounds against these cell lines; and measured metabolically active cells after 48 hours of compound treatment as a proxy for cell viability.
Assay Submitter: Nathalia J. Martinez, National Center for Advancing Translational Sciences, National Institutes of Health, Rockville, MD, USA; email: natalia.martinez@nih.gov
[1] Shen, M et al. Quantitative high-throughput phenotypic screening of pediatric cancer cell lines identifies multiple opportunities for drug repurposing. Oncotarget 2017 Dec 19;9(4):4758-4772. PMID 29435139.
The cells were obtained from University of North Carolina (UNC), Pediatric Preclinical Testing Program (PPT), and Coriell Institute (CI).
qHTS cell viability assay:
Cells were assayed in growth media at a density of 500-1,000 cells/well. Five microliters of cells were dispensed into 1,536-well, white, solid-bottom, TC-treated plates (Greiner Bio One) using a multidrop dispenser and incubated at 37 degrees C, 5% CO2, under a humidified atmosphere for 5 hours. Twenty-three nanoliters of compounds and controls (neutral control DMSO or positive control bortezomib at final concentration of 2.3 µM) were subsequently transferred by Kalypsys pintool. For primary screens, the MIPE collection was tested at 11-point dilutions (final concentrations range from 0.78 nM to 46 µM) and the NPC collection at 8-point dilutions (final concentrations range from 0.59 nM to 46 µM). Compounds tested in follow-up screens were assayed at 11-point dilutions. Cells were incubated for 48 hours, followed by addition of 3 µL of CellTiter-Glo (Promega). After a 15 min incubation at room temperature, samples were analyzed for luminescence intensity using a ViewLux High-throughput CCD imager equipped with clear filters.
For CN1C(CCl)Nc2cc(Cl)c(S(N)(=O)=O)cc2S1(=O)=O (stereo not given), the Potency was “inactive”. For CC(Cc1ccccc1)(NC(=O)CN)c1ccccc1 (stereo not given), the Potency was “inactive”. For Cc1cc(=O)n(-c2ccccc2)n1C, the Potency was “inactive”. In the case of C/C=C/c1ccc(OC)cc1, the Potency is reported as “inactive”. For Oc1ccc(O)cc1, the Potency was “inactive”. In the case of COc1c2occc2c(OC)c2c(=O)cc(C)oc12, the Potency is reported as “inactive”. With CCCCCCCCCCCCCCCCOP(=O)([O-])OCC[N+](C)(C)C the Potency was “inactive”. With C[C@H](O)C(=O)Nc1c(I)c(C(=O)NC(CO)CO)c(I)c(C(=O)NC(CO)CO)c1I the Potency was “inactive”. For C[C@]12CC[C@@H]3c4ccc(O)cc4CC[C@H]3[C@@H]1C[C@@H](O)[C@@H]2O, the Potency was “inactive”. With Cc1onc(-c2c(Cl)cccc2Cl)c1C(=O)N[C@@H]1C(=O)N2[C@@H]1SC(C)(C)[C@@H]2C(=O)O the Potency was “inactive”. For CN(C)CC/C=C1\c2ccccc2Sc2ccc(Cl)cc21, the Potency was “inactive”. For O=C1OC2(c3ccc(O)cc3Oc3cc(O)ccc32)c2ccccc21, the Potency was “inactive”. In the case of Cc1c(C(C)C)c(=O)n(-c2ccccc2)n1C, the Potency is reported as “inactive”. In the case of O=S1(=O)c2cccc3cccc(c23)N1CCCN1CCN(c2ccc(F)cc2)CC1, the Potency is reported as “inactive”. With CCOc1ccc(NC(=O)CC(C)O)cc1 (stereo not given) the Potency was “inactive”. In the case of C[C@]12CC[C@H]3[C@@H](CCC4=CC(=O)CC[C@@]43C)[C@@H]1CC[C@@H]2C(=O)CO, the Potency is reported as “inactive”. For CCN(CC)C(=O)/C(C#N)=C/c1cc(O)c(O)c([N+](=O)[O-])c1, the Potency was “inactive”. With CCOC(=O)c1cccc(N)c1 the Potency was “inactive”. For Cc1cccc(C)c1NC(=O)CN1CCN(CCCC(c2ccc(F)cc2)c2ccc(F)cc2)CC1, the Potency was “inactive”. In the case of COc1cccc2c1C(=O)c1c(O)c3c(c(O)c1C2=O)C[C@@](O)(C(C)=O)C[C@@H]3O[C@H]1C[C@H](N)[C@H](O)[C@H](C)O1, the Potency is reported as 6.68 µM (active). With CN(C)CC/C=C1/c2ccccc2COc2ccc(CC(=O)O)cc21 the Potency was “inactive”. With CN(C(=O)CN(CCO)CC(=O)N(C)C(C)(C)Cc1ccccc1)C(C)(C)Cc1ccccc1 the Potency was “inactive”. In the case of CN1CCN(C(c2ccccc2)c2ccccc2)CC1, the Potency is reported as “inactive”. For Nc1ccc(C(=O)O)cc1, the Potency was “inactive”. With CCN(CC)C(=O)N1CCN(C)CC1 the Potency was “inactive”. With O=c1[nH]c(=O)n([C@H]2C[C@H](O)[C@@H](CO)O2)cc1C(F)(F)F the Potency was “inactive”. In the case of C[C@@H]1C[C@H]2[C@@H]3C[C@H](F)C4=CC(=O)C(Cl)=C[C@]4(C)[C@@]3(F)[C@@H](O)C[C@]2(C)[C@@]1(O)C(=O)CO, the Potency is reported as “inactive”. In the case of COc1c(C)c2c(c(O)c1C/C=C(\C)CCC(=O)O)C(=O)OC2, the Potency is reported as “inactive”. With Cc1cc(O)c(C(C)C)cc1Cl the Potency was “inactive”. With CC1(C)O[C@@H]2C[C@H]3[C@@H]4C[C@H](F)C5=CC(=O)C=C[C@]5(C)[C@H]4[C@@H](O)C[C@]3(C)[C@]2(C(=O)CO)O1 the Potency was “inactive”. For CN=C(NC#N)Nc1ccc(C2=NNC(=O)CC2C)cc1 (stereo not given), the Potency was “inactive”. In the case of CC(C)(CO)[C@@H](O)C(=O)NCCCO, the Potency is reported as “inactive”. With CC1(C)O[C@@H]2C[C@H]3[C@@H]4CCC5=CC(=O)CC[C@]5(C)[C@@]4(F)[C@@H](O)C[C@]3(C)[C@]2(C(=O)CCl)O1 the Potency was “inactive”. For CCC(=O)c1c(O)cc(O)cc1O, the Potency was “inactive”. In the case of C[n+]1c2cc(N)ccc2cc2ccc(N)cc21 (tested in a mixture with another compound), the Potency is reported as 13.3 µM (active). For CCOC(=O)[C@H](CCc1ccccc1)N[C@@H](C)C(=O)N1Cc2ccccc2C[C@H]1C(=O)O, the Potency was “inactive”. In the case of COc1ccc(OC)c(C(O)CNC(=O)CN)c1 (stereo not given), the Potency is reported as “inactive”. With CCCN1CCCC[C@H]1C(=O)Nc1c(C)cccc1C the Potency was “inactive”. With COc1cc2c(cc1OC)[C@@H]1CC(=O)[C@@H](CC(C)C)CN1CC2 the Potency was “inactive”. With CC(C)COC(=O)c1ccc(N)cc1 the Potency was “inactive”.
